# Test results published in publication PMC7862700, “An all-to-all approach to the identification of sequence-specific readers for epigenetic DNA modifications on cytosine”.
# Columns and labels:
# Experiment in all cases: DAPPL (digital affinity profiling via proximity ligation, sequencing); 10 mM Tris-HCl pH 7.5, 50 mM NaCl, 1 mM DTT, 4% glycerol, room temperature, 30 min; GST-TFs on glutathione beads, 16-mer random dsDNA library, 0.1% formaldehyde crosslink after washing; high values mean tight binding
# Settings in all cases: protein: recombinant; tags: N-terminal GST; dsDNA, one strand shown
# ELK1 = biological target: T1, ELK1 (Homo sapiens, UniProt P19419 1-428)
# T1 sequence: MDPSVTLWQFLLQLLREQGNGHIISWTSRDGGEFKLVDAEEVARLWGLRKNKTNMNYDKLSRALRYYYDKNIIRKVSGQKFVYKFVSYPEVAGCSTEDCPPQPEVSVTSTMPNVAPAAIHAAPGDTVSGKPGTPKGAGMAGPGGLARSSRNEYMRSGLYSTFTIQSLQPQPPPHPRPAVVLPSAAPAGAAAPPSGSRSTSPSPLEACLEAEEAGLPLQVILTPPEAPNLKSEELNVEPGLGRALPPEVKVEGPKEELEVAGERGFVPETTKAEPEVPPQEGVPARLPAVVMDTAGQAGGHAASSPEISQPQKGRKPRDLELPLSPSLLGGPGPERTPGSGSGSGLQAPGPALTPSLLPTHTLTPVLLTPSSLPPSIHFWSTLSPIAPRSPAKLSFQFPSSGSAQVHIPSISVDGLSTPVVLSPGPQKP
# Procedure, shortened: (§1)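 Human transcription factors were made in yeast as GST fusions, captured on glutathione beads and barcoded with DNA. With a tag-only sample included, the pool was incubated with 200 nmole of a random double-stranded 16-mer DNA library in Tris/NaCl/DTT/glycerol buffer at room temperature for 30 min, then crosslinked with 0.1% formaldehyde after washing, ligated by proximity, amplified and sequenced. For binding signal, each hexamer's read frequency for a factor is divided by its frequency for the tag-only sample.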
# GABPA = biological target: T2, GABPA (Homo sapiens, UniProt Q06546 1-454)
# T2 sequence: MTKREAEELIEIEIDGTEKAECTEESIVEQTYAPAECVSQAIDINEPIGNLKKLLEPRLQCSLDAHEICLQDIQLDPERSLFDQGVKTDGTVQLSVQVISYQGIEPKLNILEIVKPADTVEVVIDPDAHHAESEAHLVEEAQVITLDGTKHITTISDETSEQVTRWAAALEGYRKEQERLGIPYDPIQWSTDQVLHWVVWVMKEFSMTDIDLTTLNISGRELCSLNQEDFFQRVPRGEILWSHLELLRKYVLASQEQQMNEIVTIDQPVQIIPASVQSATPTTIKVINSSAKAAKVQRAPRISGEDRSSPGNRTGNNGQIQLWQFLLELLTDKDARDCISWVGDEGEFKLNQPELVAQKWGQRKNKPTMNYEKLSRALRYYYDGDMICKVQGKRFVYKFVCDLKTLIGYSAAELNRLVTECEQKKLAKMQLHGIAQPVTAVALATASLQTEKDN
# Procedure, shortened: as §1
# ERG = biological target: T3, ERG (Homo sapiens, UniProt P11308 1-479)
# T3 sequence: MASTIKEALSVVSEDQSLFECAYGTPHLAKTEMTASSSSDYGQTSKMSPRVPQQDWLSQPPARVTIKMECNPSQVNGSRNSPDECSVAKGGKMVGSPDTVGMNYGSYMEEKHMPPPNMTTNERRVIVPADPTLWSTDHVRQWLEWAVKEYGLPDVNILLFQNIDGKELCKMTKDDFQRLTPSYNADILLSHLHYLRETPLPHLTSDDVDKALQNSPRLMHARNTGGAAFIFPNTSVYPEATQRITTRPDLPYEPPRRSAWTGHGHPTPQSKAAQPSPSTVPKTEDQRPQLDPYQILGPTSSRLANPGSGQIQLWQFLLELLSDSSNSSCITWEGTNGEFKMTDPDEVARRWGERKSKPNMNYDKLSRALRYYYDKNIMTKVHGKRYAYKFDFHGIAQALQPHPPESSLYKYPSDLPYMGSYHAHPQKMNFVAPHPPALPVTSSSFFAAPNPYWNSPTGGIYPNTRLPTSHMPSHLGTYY
# Procedure, shortened: as §1
# ELF1 = ELF1 (Homo sapiens, UniProt P32519 1-619)
# ELF1, sequence (P32519 whole entry): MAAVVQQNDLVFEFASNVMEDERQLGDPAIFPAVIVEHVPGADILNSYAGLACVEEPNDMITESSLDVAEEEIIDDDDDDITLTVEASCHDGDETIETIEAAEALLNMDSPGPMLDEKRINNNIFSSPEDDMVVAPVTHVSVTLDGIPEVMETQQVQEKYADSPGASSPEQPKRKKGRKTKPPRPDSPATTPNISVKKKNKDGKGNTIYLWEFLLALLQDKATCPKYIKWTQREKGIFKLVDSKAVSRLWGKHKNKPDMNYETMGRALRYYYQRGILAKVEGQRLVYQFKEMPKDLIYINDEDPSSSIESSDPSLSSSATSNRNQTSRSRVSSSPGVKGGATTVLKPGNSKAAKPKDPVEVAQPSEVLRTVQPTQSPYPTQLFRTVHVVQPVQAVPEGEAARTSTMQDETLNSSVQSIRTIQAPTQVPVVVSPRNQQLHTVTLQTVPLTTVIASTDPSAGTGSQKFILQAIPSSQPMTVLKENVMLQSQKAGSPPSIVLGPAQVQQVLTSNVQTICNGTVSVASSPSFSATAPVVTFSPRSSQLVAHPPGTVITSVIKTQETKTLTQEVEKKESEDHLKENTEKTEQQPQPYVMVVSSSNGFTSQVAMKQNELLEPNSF
# Procedure, shortened: as §1
# EHF = biological target: T4, EHF (Homo sapiens, UniProt Q9NZC4 1-300)
# T4 sequence: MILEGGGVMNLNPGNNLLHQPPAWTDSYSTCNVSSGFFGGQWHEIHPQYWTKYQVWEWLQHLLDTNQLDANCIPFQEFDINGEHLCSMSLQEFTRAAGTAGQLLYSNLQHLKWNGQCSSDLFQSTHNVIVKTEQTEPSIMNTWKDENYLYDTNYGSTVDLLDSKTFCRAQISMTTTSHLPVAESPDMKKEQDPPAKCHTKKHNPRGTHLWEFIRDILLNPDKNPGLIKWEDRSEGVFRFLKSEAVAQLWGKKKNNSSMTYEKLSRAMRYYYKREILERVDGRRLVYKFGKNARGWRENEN
# Procedure, shortened: as §1
# SPIB = SPIB (Homo sapiens, UniProt Q01892 1-262)
# SPIB, sequence (Q01892 whole entry): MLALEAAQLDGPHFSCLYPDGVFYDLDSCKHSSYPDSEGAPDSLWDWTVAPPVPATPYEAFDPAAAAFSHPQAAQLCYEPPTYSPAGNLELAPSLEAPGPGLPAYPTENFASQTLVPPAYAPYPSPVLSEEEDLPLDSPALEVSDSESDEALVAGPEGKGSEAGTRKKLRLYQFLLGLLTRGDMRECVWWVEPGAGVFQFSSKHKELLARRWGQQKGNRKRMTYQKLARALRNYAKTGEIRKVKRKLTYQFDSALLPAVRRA
# Procedure, shortened: as §1
# ELK3 = biological target: T5, ELK3 (Homo sapiens, UniProt P41970 1-407)
# T5 sequence: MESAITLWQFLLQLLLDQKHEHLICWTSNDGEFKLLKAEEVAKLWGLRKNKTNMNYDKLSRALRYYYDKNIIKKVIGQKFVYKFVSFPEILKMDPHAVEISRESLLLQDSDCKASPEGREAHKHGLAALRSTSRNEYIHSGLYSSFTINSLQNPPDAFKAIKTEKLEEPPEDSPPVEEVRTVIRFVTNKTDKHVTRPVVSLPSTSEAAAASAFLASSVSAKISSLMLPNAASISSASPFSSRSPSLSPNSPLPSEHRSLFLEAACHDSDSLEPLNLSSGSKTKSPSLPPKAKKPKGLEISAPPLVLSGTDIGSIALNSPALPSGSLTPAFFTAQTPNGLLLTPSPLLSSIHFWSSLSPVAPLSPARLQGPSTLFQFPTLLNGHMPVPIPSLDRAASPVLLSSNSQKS
# Procedure, shortened: as §1
# SPIC = biological target: T6, SPIC (Homo sapiens, UniProt Q8N5J4 1-248)
# T6 sequence: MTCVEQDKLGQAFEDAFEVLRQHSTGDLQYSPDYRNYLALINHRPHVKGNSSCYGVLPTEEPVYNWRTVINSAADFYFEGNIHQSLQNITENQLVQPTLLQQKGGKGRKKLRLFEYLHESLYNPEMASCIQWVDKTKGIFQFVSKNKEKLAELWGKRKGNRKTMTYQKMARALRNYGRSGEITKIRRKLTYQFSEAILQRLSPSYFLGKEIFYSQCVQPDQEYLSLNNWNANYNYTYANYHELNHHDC
# Procedure, shortened: as §1
# ELF4 = ELF4 (Homo sapiens, UniProt Q99607 1-663)
# ELF4, sequence (Q99607 whole entry): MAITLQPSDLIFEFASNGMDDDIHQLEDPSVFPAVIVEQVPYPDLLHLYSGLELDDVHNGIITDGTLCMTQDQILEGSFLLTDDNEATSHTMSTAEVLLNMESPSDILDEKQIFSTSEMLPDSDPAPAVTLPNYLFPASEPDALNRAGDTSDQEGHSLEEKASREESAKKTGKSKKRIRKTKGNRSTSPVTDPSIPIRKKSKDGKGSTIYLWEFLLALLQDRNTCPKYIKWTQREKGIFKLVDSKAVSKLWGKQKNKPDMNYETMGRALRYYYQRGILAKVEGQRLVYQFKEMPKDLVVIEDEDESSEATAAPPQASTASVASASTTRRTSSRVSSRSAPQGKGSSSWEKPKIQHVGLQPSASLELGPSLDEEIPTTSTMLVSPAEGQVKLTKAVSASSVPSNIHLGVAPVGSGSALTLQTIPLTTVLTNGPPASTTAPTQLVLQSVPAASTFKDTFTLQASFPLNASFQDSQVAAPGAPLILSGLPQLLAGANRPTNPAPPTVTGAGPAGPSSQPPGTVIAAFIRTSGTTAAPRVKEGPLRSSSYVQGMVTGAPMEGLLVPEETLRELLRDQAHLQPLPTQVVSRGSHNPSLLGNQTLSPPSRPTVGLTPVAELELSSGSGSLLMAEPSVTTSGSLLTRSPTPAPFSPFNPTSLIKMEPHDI
# Procedure, shortened: as §1
sequence,measurement,setting,value
CGTTTA,binding signal,ELK1,"1.08 fold enrichment (6-mer frequency, TF over GST control)"
same,binding signal,GABPA,"1.13 fold enrichment (6-mer frequency, TF over GST control)"
same,binding signal,ERG,"1.05 fold enrichment (6-mer frequency, TF over GST control)"
same,binding signal,ELF1,"1.06 fold enrichment (6-mer frequency, TF over GST control)"
same,binding signal,EHF,"1.06 fold enrichment (6-mer frequency, TF over GST control)"
same,binding signal,SPIB,"1.11 fold enrichment (6-mer frequency, TF over GST control)"
same,binding signal,ELK3,"1.12 fold enrichment (6-mer frequency, TF over GST control)"
same,binding signal,SPIC,"1.03 fold enrichment (6-mer frequency, TF over GST control)"
same,binding signal,ELF4,"1.07 fold enrichment (6-mer frequency, TF over GST control)"
